Experimental data from PubChem BioAssay.
Values without a mark were called inactive.

Test: growth modulation of vineyard yeast isolate – strain RM11-1a, OD600, basal, 24 h, primary screen (AID 1177);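 note: cultures grown under basal conditions with no added stressor; test concentration not given here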
Details: S. cerevisiae RM11-1a growth, OD600, 24 h; higher = more signal, called active from +8 up or from −8 down

Row | SMILES | z-score
1 | O=C1OCC=C[C@H]2OC34C=CCN(CCN5CCOCC5)C(=O)[C@H]3N(CCCO)C(=O)[C@@H]4[C@@H]12 (stereo partly specified) | 0.451
2 | [N-]=[N+]=Nc1ccccc1C[C@@]1(C(=O)NCCN2CCOCC2)N=C(c2ccc(OCCCO)cc2)O[C@@H]1c1ccccc1 | -0.0653
3 | COc1ccc(C(=O)Nc2ccc(CN3C(=O)[C@@]4(O[C@@H](CCO)[C@H]([Si](C)(C)c5ccc(OC)cc5)[C@H]4C)c4ccccc43)cc2)cc1 | 3.08
4 | CC(C)(C)OC(=O)CC[C@@]1(C(N)=O)N=C(c2ccc(OCCCO)cc2)O[C@@H]1c1ccccc1 | -0.412
5 | COc1ccc(C(=O)Nc2ccc(CN3C(=O)[C@@]4(O[C@@H](CC(=O)N5CCC[C@H]5CO)[C@H]([Si](C)(C)c5ccc(OC)cc5)[C@H]4C)c4ccccc43)cc2)cc1 | 0.515
6 | CN1C(=O)C2C=CC(C(O)C3CCCCC3)N(Nc3ccc([N+](=O)[O-])cc3[N+](=O)[O-])C2C1=O (stereo unspecified) | -0.0006
7 | CN1C(=O)C2C=CC(C(O)Cc3ccccc3)N(Nc3ccccc3)C2C1=O (stereo unspecified) | 0.217
8 | COc1ccc(CCNC(=O)[C@@]2(Sc3ccc(C)cc3)CC(=O)N(C3CCCCC3)[C@@H]2c2ccc(CO)cc2I)cc1 | -0.382
9 | O=C1OCCC/C=C\[C@H]2OC34C=CCN(CCN5CCOCC5)C(=O)[C@H]3N(CCCO)C(=O)[C@@H]4C12 (stereo partly specified) | -1.22
10 | C=CCC(OC(C)=O)[C@@H]1[C@@H](N(Cc2ccc(-c3ccccc3)cc2)C(=O)Cc2ccc(F)cc2)c2cc(OCCCO)ccc2N1C(=O)c1ccc(-c2ccccc2)cc1 (stereo partly specified) | -1.34
11 | O=C(c1ccccc1)N1Cc2ccccc2[C@@H]2OC(c3ccc(OCCCO)cc3)=N[C@]2(Cc2ccccc2)C1=O | 0.843
12 | COC(=O)C(CC#Cc1ccc2c(c1)[C@]1(C(=O)N2)[C@H](C(=O)O)[C@H]2C(=O)O[C@H](c3ccccc3)[C@H](c3ccccc3)N2[C@@H]1c1ccc(O)cc1)C(=O)OC | 0.62
13 | O=C1NCC(=O)N2[C@@H]1C[C@@H](C(=O)O)[C@H]2c1cccc(OCCO)c1 | 0.569
14 | C=CCNC(=O)[C@@H]1[C@H]2C(=O)O[C@H](c3ccccc3)[C@H](c3ccccc3)N2[C@H](c2ccc(OCCO)cc2)[C@@]12C(=O)Nc1ccc(C#CCCO)cc12 | -0.114
15 | C=C(/C(=C/C[C@@H](OC(C)=O)c1ccc(OCCO)cc1)c1cnc2ccccc2c1)C(C)C | -1.87
16 | CN(C)C(=O)[C@]1(Cc2ccccc2N=[N+]=[N-])N=C(c2ccc(OCCCO)cc2)O[C@@H]1c1ccccc1 | 0.504
17 | COc1ccc(CCN2C(=O)[C@@]3(c4ccc([N+](=O)[O-])cc4)CC(=O)N(C4CCCCC4)[C@@H]3c3ccc(CO)cc32)cc1 | -0.582
18 | C[N+](C)(C)CCCCNC(=O)[C@H]1C[C@H]2C(=O)N[C@@H](Cc3ccccc3)C(=O)N2[C@H]1c1ccc(O)cc1 | 0.644

Row | SMILES | z-score
19 | O=C1O[C@H](c2ccccc2)[C@H](c2ccccc2)N2[C@H]1[C@@H](C(=O)N1CCN(c3ncccn3)CC1)[C@]1(C(=O)Nc3ccc(C#CC4=CCCCC4)cc31)[C@H]2c1ccc(O)cc1 | 2.46
20 | COC(=O)[C@@]1(Cc2ccccc2)[C@H]2c3cc(C(=O)N(C)C)n(CCSCCO)c3C[C@H]2CN1C(=O)c1ccccc1 | 0.152
21 | CC(C)OC(=O)C=C1C[C@@H](c2ccccc2C(F)(F)F)O[C@@H](c2ccccc2C(F)(F)F)O1 | 0.123
22 | COCCCNC(=O)[C@@]1(Cc2ccccc2)N=C(c2ccc(OCCCO)cc2)O[C@H]1c1ccccc1 | -0.82
23 | CCCCC=C[C@@H](NC(=O)Oc1cccc(C(F)(F)F)c1)c1ccccc1 | 1.37
24 | O=C1C2C=CC(C(O)C(c3ccccc3)c3ccccc3)N(n3cnnc3)C2C(=O)N1Cc1ccccc1 (stereo unspecified) | -0.255
25 | Cc1ccc(S[C@]2(C(=O)NCC(C)C)CC(=O)N(Cc3cc(C(F)(F)F)cc(C(F)(F)F)c3)[C@@H]2c2ccc(CO)cc2I)cc1 | -1.19
26 | COc1cc2c(cc1O)C(C1CC1)N(Cc1cc3c(cc1Br)OCO3)CC2 (stereo unspecified) | 0.698
27 | CCCCC(=C=CC[C@@H](O)c1ccccc1OCCO)CCO | 0.853
28 | C=CCOC(=O)[C@@H]1[C@H]2C(=O)O[C@H](c3ccccc3)[C@H](c3ccccc3)N2[C@H](c2ccc(OCCOC(=O)[C@@H]3C[C@@H]4C(=O)N[C@@H](Cc5ccccc5)C(=O)N4[C@@H]3c3ccc(O)cc3)cc2)[C@@]12C(=O)Nc1ccc(I)cc12 | 1.91
29 | C=CCNC(=O)[C@@H]1[C@H]2C(=O)O[C@H](c3ccccc3)[C@H](c3ccccc3)N2[C@H](c2ccc(OCCO)cc2)[C@@]12C(=O)Nc1ccc(C#Cc3ccc(OC)cc3)cc12 | 2.6
30 | CCOC(=O)C[C@H]1[C@H](OC(=O)Cc2ccc3c(c2)OCO3)[C@@H](NC(=O)c2ccc(-c3ccccc3)cc2)c2cc(OCCCO)ccc2N1C(=O)c1ccc2ccccc2n1 | -1.63
31 | Cc1ccc(S[C@]2(C(=O)NCC(F)(F)F)CC(=O)N(C(C)C)[C@@H]2c2ccc(CO)cc2I)cc1 | 0.701
32 | C=CCC(OC(C)=O)[C@@H]1[C@@H](N(Cc2ccc(-c3cccc(C(F)(F)F)c3)o2)C(=O)Cc2ccc(F)cc2)c2cc(OCCCO)ccc2N1C(=O)Cc1ccc(OC)cc1 (stereo partly specified) | -0.905
33 | COCCCN1C(=O)[C@@]2(Cc3ccccc31)c1ccccc1C(=O)N(Cc1ccccc1C(F)(F)F)[C@H]2c1ccc(CO)cc1 | -0.305
34 | CCOC1=C2C(CN(S(=O)(=O)c3ccc(C)cc3)C2c2ccc(C)cc2)C2C(=O)N(c3ccccc3)C(=O)C2C1 (stereo unspecified) | 0.413
35 | CC(C)(C)OC(=O)CC[C@@]1(C(=O)NCC(O)CO)N=C(c2ccc(OCCCO)cc2)O[C@@H]1c1ccccc1N=[N+]=[N-] (stereo partly specified) | 0.151
36 | [N-]=[N+]=NCc1ccccc1C[C@]1(C(=O)N2CCOCC2)N=C(c2ccc(OCCCO)cc2)O[C@H]1c1ccccc1N=[N+]=[N-] | -0.405
